Molecules are shown by their SMILES. “And” between values parts separate entries of the source, which are not always exact repeats. Equal entries are not always repeated. Records with an inconclusive call do not appear. A structure can be active in one record and inactive in another. The source made the active and inactive calls. The call rests on the fitted dose curve.

In test [1] the target is Acetylcholinesterase (Homo sapiens) (UniProt P22303). Nature of the test: Acetylcholinesterase (AChE) small molecule antagonists: colormetric cell-based qHTS assay (AID 1347395). Further: nearly all actives have a fitted effect of over 30% in size. Further: potency means the concentration at half of the fitted maximal effect. In short, it runs like this: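 Colorimetric read-out: DTNB detects thiocholine released when cellular AChE in SH-SY5Y cells hydrolyses acetylthiocholine. Cells attached overnight, received compound for 30 min at 37 C, then substrate mix for 90 min at 37 C.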
Acetylcholinesterase (Homo sapiens), sequence (P22303 whole entry, looked up): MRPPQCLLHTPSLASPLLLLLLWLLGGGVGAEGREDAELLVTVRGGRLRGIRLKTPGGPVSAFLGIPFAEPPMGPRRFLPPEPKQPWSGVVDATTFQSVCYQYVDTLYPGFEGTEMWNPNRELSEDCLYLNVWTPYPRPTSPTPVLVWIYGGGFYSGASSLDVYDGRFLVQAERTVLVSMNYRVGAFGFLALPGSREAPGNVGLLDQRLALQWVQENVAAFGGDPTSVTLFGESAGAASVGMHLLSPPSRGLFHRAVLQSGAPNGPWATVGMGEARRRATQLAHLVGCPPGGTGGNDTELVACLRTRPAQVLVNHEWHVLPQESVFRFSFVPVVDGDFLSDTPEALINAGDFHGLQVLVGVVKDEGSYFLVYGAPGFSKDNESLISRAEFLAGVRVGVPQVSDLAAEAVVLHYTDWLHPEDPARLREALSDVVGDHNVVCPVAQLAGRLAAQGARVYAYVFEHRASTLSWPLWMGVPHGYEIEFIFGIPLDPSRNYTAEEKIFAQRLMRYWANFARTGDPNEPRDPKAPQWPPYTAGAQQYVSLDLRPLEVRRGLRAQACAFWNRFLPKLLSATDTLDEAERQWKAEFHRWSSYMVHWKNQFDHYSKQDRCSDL

Test [2] shares this target. Nature of the test: Acetylcholinesterase (AChE) small molecule antagonists: enzyme-based qHTS assay (AID 1347397). Further: nearly all actives have a fitted effect of over 55% in size. Further: potency means the concentration at half of the fitted maximal effect. To be noted: Potency: AChE enzyme activity inhibition; outcome: AChE enzyme activity inhibition. Summed up: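 Recombinant human AChE, dispensed at 50 mU/mL, was preincubated with Tox21 10K compounds or DMSO vehicle for 30 min at room temperature. DTNB plus acetylthiocholine was then added, and thiocholine was measured colorimetrically after a further 10 min.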

Test [3] shares this target. Put plainly: Acetylcholinesterase (AChE) small molecule antagonists: fluorescence cell-based qHTS assay (AID 1347398). Further: nearly all actives have a fitted effect of over 50% in size. Further: potency means the concentration at half of the fitted maximal effect. The note with it: Potency: AChE activity; outcome: AChE activity. In short, it runs like this:
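Human SH-SY5Y cells were plated overnight at 37 C, exposed to compound for 30 min at 37 C, 5% CO2, then given acetylthiocholine plus Thiolite Green for 40 min at room temperature; thiocholine fluorescence (Ex/Em 490/520 nm) reports endogenous AChE activity.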

Test [4] has the same target. Put plainly: Acetylcholinesterase (AChE) small molecule antagonists: enzyme-based qHTS assay with human liver microsomes (AID 1347399). Further: nearly all actives have a fitted effect of over 60% in size. The note with it: Potency: qHTS inhibition; outcome: qHTS inhibition. In short, it runs like this:
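Recombinant human AChE (50 mU/mL in the enzyme mix) and human liver microsomes (0.25 mg/mL final) were preincubated with compound and NADPH (0.25 mg/mL final) for 30 min at 37 C. Acetylthiocholine/DTNB was then added; thiocholine was read colorimetrically after 10 min at room temperature.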
On the % scale 0 is the no-effect control and ±100 the full control effect.

Regarding `O=C(/C=C/C=C/c1ccc2c(c1)OCO2)N1CCCCC1`, the Potency result in test [1], in test [2], in test [3] and in test [4] was “inactive” in each case.
For `Oc1c(Cl)cc(Cl)cc1Sc1cc(Cl)cc(Cl)c1O`, the Potency entry in test [1], in test [3] and in test [4] was “inactive” each time. The Potency in test [2] is 40 µM (active) and 72.2 µM (active) and 56.4 µM (active).
With `O=C(O)CCCC(=O)O`, the Potency in test [1] is 6.21 µM (active) and inactive. Moreover, the Potency entry in test [2], in test [3] and in test [4] was “inactive” throughout.
On to `Cc1cc(CCC(=O)OCCOCCOCCOC(=O)CCc2cc(C)c(O)c(C(C)(C)C)c2)cc(C(C)(C)C)c1O`, for which the Potency entry in test [1], in test [2], in test [3] and in test [4] was “inactive” in each case.
As for `[O]=[Bi]`, the activity, negative = inhibition in test [1] is 1.07% [at 10.5 µM] (inactive). The activity change, negative = inhibition in test [2] was 2.59% [at 10.5 µM] (inactive); in test [3], 3.63% [at 10.5 µM] (inactive); in test [4] it was -4.69% [at 10.5 µM] (inactive).
As for `O=c1[nH]cc(F)c(=O)[nH]1`, the Potency in test [1] is 20.8 µM (active) and inactive. The Potency entry in test [2], in test [3] and in test [4] was “inactive” throughout.
For the molecule `Oc1ccc(/C=C/c2cc(O)cc(O)c2)cc1`, the Potency entry in test [1], in test [2], in test [3] and in test [4] was “inactive” throughout.
For `C[C@H]1C[C@H](O)c2ccsc2S1(=O)=O`, the Potency result in test [1], in test [2], in test [3] and in test [4] was “inactive” throughout.
Consider `Cc1cn([C@H]2C[C@H](F)[C@@H](CO)O2)c(=O)[nH]c1=O`, for which the Potency result in test [1], in test [2], in test [3] and in test [4] was “inactive” throughout.
`Nc1nc2ccc(OC(F)(F)F)cc2s1`: the Potency result in test [1], in test [2], in test [3] and in test [4] was “inactive” each time.
For the molecule `CCC(C)c1cc(C(C)(C)C)c(O)c(C(C)(C)C)c1` (stereo not given), the Potency entry in test [1], in test [2], in test [3] and in test [4] was “inactive” each time.
Turning to `CC(C)c1cccc(O)c1`, the Potency result in test [1], in test [2], in test [3] and in test [4] was “inactive” each time.
`CN(C)N=Nc1ccccc1`: the Potency entry in test [1], in test [2], in test [3] and in test [4] was “inactive” throughout.
For the molecule `CCOC(C)=O`, the Potency result in test [1], in test [2], in test [3] and in test [4] was “inactive” each time.
As for `NC(=O)c1ccc([N+](=O)[O-])cc1`, the Potency result in test [1], in test [2], in test [3] and in test [4] was “inactive” throughout.
Turning to `CC/C=C/CCO`, the Potency entry in test [1], in test [2], in test [3] and in test [4] was “inactive” in each case.
Take `C[C@H](NC(CCc1ccccc1)C(=O)O)C(=O)N1CCC[C@H]1C(=O)O` (stereo not given in full): the Potency entry in test [1], in test [2], in test [3] and in test [4] was “inactive” throughout.
For `COC(=O)CCCCCCCC(=O)OC`, the Potency result in test [1], in test [2], in test [3] and in test [4] was “inactive” throughout.
Turning to `CO[C@@H]1[C@H](OC(=O)/C=C/C=C/C=C/C=C/C(=O)O)CC[C@]2(CO2)[C@H]1[C@@]1(C)O[C@@H]1CC=C(C)C`, the Potency entry in test [1], in test [2], in test [3] and in test [4] was “inactive” throughout.
As for `Cc1cc(C(C)(C)C)c(O)c(C(C)(C)C)c1`, the Potency entry in test [1], in test [2], in test [3] and in test [4] was “inactive” throughout.
With `Cc1c(C2(c3cc(Br)c(O)c(Br)c3C)OS(=O)(=O)c3ccccc32)cc(Br)c(O)c1Br`, the Potency entry in test [1], in test [2], in test [3] and in test [4] was “inactive” throughout.
`NC(N)=NC(=O)c1nc(Cl)c(N)nc1N`: the Potency in test [1] is 35.8 µM (active) and 32.9 µM (active) and 27.5 µM (active); in test [3], 12.7 µM (active) and 32.9 µM (active). For the same molecule, the Potency entry in test [2] and in test [4] was “inactive” throughout.
Take `CC(=O)C1=C(C)[C@@H]2C[C@@]3(C1)[C@H](C)CC[C@H]3C2(C)C`: the Potency entry in test [1], in test [2], in test [3] and in test [4] was “inactive” throughout.
For the molecule `Clc1ccc(C(c2ccccc2Cl)C(Cl)Cl)cc1` (stereo not given), the Potency entry in test [1], in test [2], in test [3] and in test [4] was “inactive” each time.
With `Cc1ccc2c(Cl)cc(Cl)c(O)c2n1`, the Potency result in test [1], in test [2], in test [3] and in test [4] was “inactive” each time.
As to `Oc1cccc(O)c1`, the Potency entry in test [1], in test [2], in test [3] and in test [4] was “inactive” in each case.
Consider `c1ccc2c(c1)-c1cccc3c1c-2cc1ccccc13`, for which the Potency entry in test [1], in test [2], in test [3] and in test [4] was “inactive” throughout.
For `ICCc1ccccc1`, the Potency entry in test [1], in test [2], in test [3] and in test [4] was “inactive” in each case.
Take `CCCc1cc(C(N)=S)ccn1`: the Potency result in test [1], in test [2], in test [3] and in test [4] was “inactive” throughout.
Consider `CC(C)c1ccc(O)c(C(C)C)c1`, for which the Potency result in test [1], in test [2], in test [3] and in test [4] was “inactive” each time.

The values above are taken from PubChem BioAssay (Tox21).
